Values without a mark were called inactive. Active and inactive are the calls of the source.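 How the source made its calls: active means fitted half-maximal concentration AC50 at or below ten times the highest valid tested dose, with signal falling as DNA is displaced (actives reach about 34 µM in these data); inconclusive means flat fit at moderate signal loss, or poor fit quality; inactive means the rest, including signal rising instead of falling.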
assay: DNA intercalators displacing acridine orange, dose response, artefact control for KSHV LANA DNA-binding inhibitor project, biochemical, fluorescence polarization, cherry-picked samples, set 2 (AID 504727); conditions: AC50: Acridine orange-DNA displacement; series mostly up to 35 µM; activity change, negative = DNA displacement: at the top concentration;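 on activity change, negative = DNA displacement: 0% = median of neutral control wells and -100% = mitoxantrone positive control wells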

First: Cc1ccc(OCC(=O)NC(=S)Nc2cccc(NC(=O)c3ccc(Cl)cc3Cl)c2)cc1
Second: COc1ccc(NS(=O)(=O)c2cccc3ccccc23)cc1
The “activity change, negative = DNA displacement” value (“activity change” below) of the first is lower: 0.722% for the first, 3.43% for the second.

Compared with `CCOC(=O)c1cnc(SC)nc1Sc1ccc(Cl)cc1Cl`, `COc1cccc(OC)c1C(=O)Nc1cc(C)on1` is lower in “activity change” value: 6.11% for the first, 1.43% for the second.

Going from `CC(C)CC(=O)Nc1nnc(CSCc2ccc(F)cc2)s1` to `CC(C)Cc1nc(SCC(=O)Nc2nnc(CC(C)C)s2)n[nH]1`, the “activity change” value falls from 5.86% to 0.376%.

First: O=C(O)c1cccc(NC2=Nc3cccc4cccc2c34)c1
Second: Cc1cc(/C=N/Nc2ccc([N+](=O)[O-])cn2)c(C)n1-c1cccc(C(=O)O)c1
The “activity change” value of the first is lower: 3.7% for the first, 17.9% for the second.

Going from `Cc1cc(C)n(CCC(=O)N/N=C/c2ccc(O)cc2O)n1` to `Cc1c(C)n(CCC(=O)O)c2ccccc12`, the “activity change” value falls from 4.84% to -0.566%.

First: C/C(=N\Nc1nc2c(s1)CCCC2)c1ccc(Cl)cc1
Second: CN1CCN(CCCNC(=O)c2cc3c(-c4ccc(Cl)cc4)nn(C)c3s2)CC1
The “activity change” value of the first is higher: 5.41% for the first, -6.74% for the second.

Going from `NNC(=S)Nc1ccc(S(=O)(=O)N2CCOCC2)cc1` to `COc1ccc(OC2CCN(S(=O)(=O)c3ccc(OC)cc3)CC2)cc1`, the “activity change” value falls from 7.25% to 0.058%.

Compared with `O=C(C1CCCO1)N1CCN(c2ncccn2)CC1` (stereo not drawn), `O=C(CN1CCN(C(=O)CNC(=O)c2ccc3c(c2)OCO3)CC1)Nc1ccc(F)cc1` is lower in “activity change” value: 4.25% for the first, 3.42% for the second.

Compared with `CC(=O)N/C(=N\OCc1ccc(Br)cc1)c1nonc1NC(C)=O`, `CCNC(=O)COC(=O)c1cccc(Br)c1` is lower in “activity change” value: 3.71% for the first, 0.49% for the second.

First: O=S(=O)(O)c1cccc2c(N=Nc3ccc(O)c4ncccc34)cccc12
Second: Nc1ccc2c(O)cc(S(=O)(=O)O)cc2c1
The “activity change” value of the first is higher: 5.4% for the first, 0% for the second.

First: COc1cc(O)c(C(C)=O)c(CC(=O)O)c1
Second: COC(=O)c1cccc(COC(=O)c2ccccc2NC(=O)c2ccco2)c1
The “activity change” value of the first is lower: 1.3% for the first, 5.3% for the second.

Going from `Cc1ccc(-c2nnn(CC(=O)NC3CCN(Cc4ccccc4)CC3)n2)cc1` to `COc1ccc(C(=O)OCC(=O)NC2CC2)cc1S(=O)(=O)Nc1ccc(C)cc1`, the “activity change” value falls from 4.81% to 4.67%.

First: O=C(CCCN1C(=O)/C(=C\c2ccco2)SC1=S)Nc1ccc(O)cc1C(=O)O
Second: Cc1cc(NS(=O)(=O)c2ccc(Nc3nc(-c4sc(N)nc4C)cs3)cc2)no1
The “activity change” value of the first is lower: -7.15% for the first, 11.1% for the second.

First: CCOC(=O)C1Nc2ccccc2C2C(O)C(O)CC12 (stereo not drawn)
Second: COC(=O)c1ccc(OCC(O)CN2CCC(C)CC2)cc1 (stereo not drawn)
The “activity change” value of the first is higher: 3.73% for the first, -2.58% for the second.

Going from `CSC(=NS(=O)(=O)c1ccc(N)cc1)NS(=O)(=O)c1cccs1` to `Cc1ccc(S(=O)(=O)/N=C/c2ccc(N(C)C)cc2)cc1`, the “activity change” value falls from 5.36% to 1.03%.

With `Cc1cc(C(F)(F)F)c2c(N)c(C(=O)Nc3cc(C)on3)sc2n1` the “activity change” value was -2.86%.

For `O=C1c2ccccc2-c2onc3ccc(NCc4ccco4)c1c23`, the AC50 was 3.82 µM (active).
For `COc1ccc(C2C(C(=O)c3cccs3)=C(O)C(=O)N2c2nnc(C)s2)cc1OC` (stereo not drawn), the AC50 was 21.6 µM (active).
For `Nc1ccc(-c2c3ccc(=O)cc-3oc3cc(O)ccc23)cc1C(=O)O`, the AC50 was 1.07 µM (active).
With `O=C(COc1ccccc1Cc1ccccc1)NCCCN1CCOCC1` the AC50 was 33.9 µM (active).
Molecule `CCCCCn1nc(-c2ccccc2)c2nc3ccccc3nc21` has an AC50 of over 35 µM.
In the case of `Cc1cc2nc3c(=O)n(C4CCCCC4)c(=O)[nH]c3nc2cc1N`, the AC50 was 10.6 µM (active).
With `O=C1/C(=C/c2ccco2)Oc2c1ccc(O)c2CN1CCCCC1` the AC50 was 18.9 µM (active).
